From publication PMC4336329 (PLoS ONE, 2015) come the findings set out here.

Hit rate of the full screen: of about 310,000 compounds, about 14,000 (4.5%) showed an effect of 50% or more. Effects have a minus sign here. The entries come from a sample that favours strong results as a whole.
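Also: peak tail current of the secondary pulse compared with the same well before compound.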

human ether-à-go-go-related gene (hERG) potassium channel, sequence (Q12809 whole entry, looked up): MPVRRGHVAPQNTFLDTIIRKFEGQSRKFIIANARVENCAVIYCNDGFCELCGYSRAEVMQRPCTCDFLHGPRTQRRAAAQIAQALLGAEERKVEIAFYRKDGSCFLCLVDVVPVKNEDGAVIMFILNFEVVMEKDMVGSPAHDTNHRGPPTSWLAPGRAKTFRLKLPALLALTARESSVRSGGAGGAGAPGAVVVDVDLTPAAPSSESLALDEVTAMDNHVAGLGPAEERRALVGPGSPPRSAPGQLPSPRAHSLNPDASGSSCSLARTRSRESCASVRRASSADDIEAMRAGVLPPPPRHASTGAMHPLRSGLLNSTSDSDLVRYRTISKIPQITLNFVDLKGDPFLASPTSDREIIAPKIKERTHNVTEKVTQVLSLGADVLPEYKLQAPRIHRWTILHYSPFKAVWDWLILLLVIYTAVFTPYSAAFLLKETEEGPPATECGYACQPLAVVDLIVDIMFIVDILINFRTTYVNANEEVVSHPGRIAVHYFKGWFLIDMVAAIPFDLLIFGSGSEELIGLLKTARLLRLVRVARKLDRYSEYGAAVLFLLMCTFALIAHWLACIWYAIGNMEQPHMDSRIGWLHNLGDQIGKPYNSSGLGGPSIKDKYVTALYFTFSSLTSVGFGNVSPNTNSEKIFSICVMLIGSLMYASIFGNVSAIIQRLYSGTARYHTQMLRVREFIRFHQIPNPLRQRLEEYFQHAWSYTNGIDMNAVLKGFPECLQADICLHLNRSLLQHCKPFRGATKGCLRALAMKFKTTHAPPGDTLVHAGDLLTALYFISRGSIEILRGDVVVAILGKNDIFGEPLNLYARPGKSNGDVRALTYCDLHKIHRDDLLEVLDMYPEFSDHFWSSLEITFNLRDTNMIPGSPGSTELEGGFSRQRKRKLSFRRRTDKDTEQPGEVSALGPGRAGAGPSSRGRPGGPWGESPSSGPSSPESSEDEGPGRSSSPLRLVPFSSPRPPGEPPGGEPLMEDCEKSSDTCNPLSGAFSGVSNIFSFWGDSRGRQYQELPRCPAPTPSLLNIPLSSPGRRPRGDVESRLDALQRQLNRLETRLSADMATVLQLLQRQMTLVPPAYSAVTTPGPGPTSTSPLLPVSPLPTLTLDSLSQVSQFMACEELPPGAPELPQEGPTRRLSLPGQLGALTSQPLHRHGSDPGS

The test has as its target human ether-à-go-go-related gene (hERG) potassium channel (human, UniProt Q12809). As to the kind of experiment: primary screen, population patch clamp on CHO cells stably expressing hERG; higher = less effect of the substance.
Turning to `COc1ccc(-c2nn(CCC(=O)O)cc2/C=C/C(=O)O)cc1[N+](=O)[O-]`, the “hERG current change (%, negative = inhibition) at 10uM” value is 5.53%.

For `CCOC(=O)C1(CCCc2ccccc2)CCN(Cc2ccn[nH]2)CC1`, the “hERG current change (%, negative = inhibition) at 10uM” value is -73%.

As to `O=C(c1ccoc1)N1CCCC(N2CCN(c3cccc(Cl)c3)CC2)C1` (stereo not drawn), the “hERG current change (%, negative = inhibition) at 10uM” value is reported as -41.3%.

Consider `O=C(NCc1cccnc1)C1CCCN(S(=O)(=O)c2ccc(Br)cc2)C1` (stereo not drawn), for which the “hERG current change (%, negative = inhibition) at 10uM” value was -41.6%.

With `COc1cc2c(cc1OC)C(c1cccs1)N(C(=O)c1cccc(S(=O)(=O)N(C)C)c1)CC2` (stereo not drawn), the “hERG current change (%, negative = inhibition) at 10uM” value is recorded as -70.7%.

With `COc1ccc(CCNC(=O)c2cn3ccc(C)cc3n2)cc1OC`, the “hERG current change (%, negative = inhibition) at 10uM” value is 1.66%.

On to `Nc1c(C(=O)NCc2ccccc2)c2nc3ccccc3nc2n1-c1ccc2c(c1)OCO2`, for which the “hERG current change (%, negative = inhibition) at 10uM” value stood at 5.58%.

On to `CC(=O)Nc1ccc(S(=O)(=O)N[C@@H](C)C(=O)Nc2ccc(N3CCOCC3)cc2)cc1`, for which the “hERG current change (%, negative = inhibition) at 10uM” value was determined as 15.1%.

In the case of `Cc1cc(C)nc(N2CCN(c3ccc(F)cc3)CC2)n1`, the “hERG current change (%, negative = inhibition) at 10uM” value is listed as 13.2%.

For `c1ccc2[nH]c(CSc3nccs3)nc2c1`, the “hERG current change (%, negative = inhibition) at 10uM” value is given as -6.76%.

Regarding `CS(=O)(=O)c1nc(S(=O)(=O)c2ccc(Cl)cc2)c(N2CCOCC2)s1`, the “hERG current change (%, negative = inhibition) at 10uM” value was 12.1%.

For the molecule `CC(C)(C)c1ccc(OCCC(=O)Nc2cccc(S(=O)(=O)N3CCCCC3)c2)cc1`, the “hERG current change (%, negative = inhibition) at 10uM” value worked out at 16.4%.

As to `CCc1cccc(C)c1NC(=O)CN(C)S(=O)(=O)c1ccc(-c2ccc(=O)[nH]n2)s1`, the “hERG current change (%, negative = inhibition) at 10uM” value is on record as -55.3%.

As for `Cc1ccc(NCc2nnc(SCC(=O)N3CCCCC3)n2CC2CCCO2)c(C)c1` (stereo not drawn), the “hERG current change (%, negative = inhibition) at 10uM” value is -5.62%.

As for `O=C(NCc1ccccn1)C1CCCN(S(=O)(=O)c2ccccc2)C1` (stereo not drawn), the “hERG current change (%, negative = inhibition) at 10uM” value amounted to 10.9%.

On to `COc1ccc([N+](=O)[O-])cc1N(CC(O)CN1CCOCC1)S(=O)(=O)c1ccccc1` (stereo not drawn), for which the “hERG current change (%, negative = inhibition) at 10uM” value amounted to 20%.

Take `Cc1cc(C)c(S(=O)(=O)NCC2CCC(C(=O)NCc3ccc4c(c3)OCO4)CC2)c(C)c1` (stereo not drawn): the “hERG current change (%, negative = inhibition) at 10uM” value is given as -1.15%.

For the molecule `O=C(Nc1ccc(F)cc1F)c1cc(=O)n(-c2ccccc2)c(=O)[nH]1`, the “hERG current change (%, negative = inhibition) at 10uM” value is given as 6.37%.

Turning to `O=C(Nc1ccc2nc(C3CC3)n(Cc3ccccc3)c(=O)c2c1)C1CC1`, the “hERG current change (%, negative = inhibition) at 10uM” value was -6.15%.

Turning to `CCOc1cc(/C=N/NC(=O)CN2CCCCC2)ccc1OCc1cccc(Cl)c1`, the “hERG current change (%, negative = inhibition) at 10uM” value is recorded as -45.3%.

In the case of `Cc1ccc(N=C2S/C(=C/c3cccc(OCC(=O)O)c3)C(=O)N2C)cc1C`, the “hERG current change (%, negative = inhibition) at 10uM” value turned out to be 20.5%.

With `CCOC(=O)N1CCN(C(=O)c2ccc(OCC)cc2)CC1`, the “hERG current change (%, negative = inhibition) at 10uM” value is -28.3%.

Take `C=CCNC(=O)/C(=C\c1ccc(Br)cc1)NC(=O)c1ccccc1OC`: the “hERG current change (%, negative = inhibition) at 10uM” value is given as -51.8%.

In the case of `Cn1c2c(c(=O)[nH]c1=O)C(c1ccc(O)cc1)C1=C(N2)c2ccccc2C1=O` (stereo not drawn), the “hERG current change (%, negative = inhibition) at 10uM” value is given as -5.73%.

As to `COc1cccc(OC)c1OCCNCC1CSc2ccccc2O1.Cl` (stereo not drawn), the “hERG current change (%, negative = inhibition) at 10uM” value is given as -53.6%.

For the molecule `O=C(Nc1ccc2cn[nH]c2c1)c1ccc(S(=O)(=O)N2CCOCC2)cc1`, the “hERG current change (%, negative = inhibition) at 10uM” value was found to be -19.7%.

Regarding `O=C(Nc1cnn(Cc2ccc(F)cc2)c1)C(c1ccccc1)c1ccccc1`, the “hERG current change (%, negative = inhibition) at 10uM” value is given as -30.1%.

For `COc1ccc(C(c2nnnn2Cc2ccccc2)N2CCN(c3ccccc3)CC2)cc1.Cl` (stereo not drawn), the “hERG current change (%, negative = inhibition) at 10uM” value is -6.94%.

Consider `O=C(CSc1nc(-c2ccccc2)c(-c2ccccc2)[nH]1)NCc1ccco1`, for which the “hERG current change (%, negative = inhibition) at 10uM” value came out at -1.63%.

Consider `COc1ccccc1CCNCc1ccc(OC)c(OC)c1OC.O=C(O)C(=O)O`, for which the “hERG current change (%, negative = inhibition) at 10uM” value is given as 15.5%.

On to `O=C(c1ccccc1)N(Cc1cccc(Br)c1)C1CCS(=O)(=O)C1` (stereo not drawn), for which the “hERG current change (%, negative = inhibition) at 10uM” value is reported as -7.59%.

Turning to `O=C(c1ccoc1)N1CCCC(N2CCN(c3cccc(C(F)(F)F)c3)CC2)C1` (stereo not drawn), the “hERG current change (%, negative = inhibition) at 10uM” value was -55.5%.

For the molecule `C#CCOCCOCCOCCNc1nc(N2CCN(C(=O)CCCCCCCCCCNC(=O)[C@H](CCC(=O)O)n3cc(CCCCCN)nn3)CC2)nc(N2CCN(C(=O)CCCCCCCCCCNC(=O)[C@@H]([C@H](C)O)n3cc(C)nn3)CC2)n1`, the “hERG current change (%, negative = inhibition) at 10uM” value is reported as 20.1%.

On to `C=C(C)c1cccc(C(C)(C)NC(=O)N2CCN(CC)CC2)c1`, for which the “hERG current change (%, negative = inhibition) at 10uM” value is listed as 7.13%.

Consider `Cc1nn(-c2ccccc2)c(Oc2ccccc2)c1C=O`, for which the “hERG current change (%, negative = inhibition) at 10uM” value is given as -6.92%.

Turning to `COc1cccc(CN2CCN(C3CCN(c4ccccc4C)CC3)CC2CCO)c1` (stereo not drawn), the “hERG current change (%, negative = inhibition) at 10uM” value is -66.2%.

With `O=[N+]([O-])c1ccc(/C=N\N2CCN(c3ccc(Cl)cc3)CC2)cc1`, the “hERG current change (%, negative = inhibition) at 10uM” value is reported as 16.8%.

In the case of `CNC(=O)/C(C#N)=C/c1ccc(-c2ccccc2[N+](=O)[O-])o1`, the “hERG current change (%, negative = inhibition) at 10uM” value is given as 8.72%.

As to `CC(=O)c1ccc(S(=O)(=O)NCC(=O)N2CCN(C/C=C/c3ccccc3)CC2)cc1`, the “hERG current change (%, negative = inhibition) at 10uM” value is listed as -38.7%.

Consider `CCOC(=O)CSC1=N/C(=C\c2ccc(OC)c(OC)c2)C(=O)N1C`, for which the “hERG current change (%, negative = inhibition) at 10uM” value is given as -69.7%.

Turning to `CC(C)=CCOc1ccc2ccc(=O)oc2c1`, the “hERG current change (%, negative = inhibition) at 10uM” value was -12.9%.

Turning to `COc1ccccc1NC(=O)c1cc(=O)[nH]c2ccccc12`, the “hERG current change (%, negative = inhibition) at 10uM” value is reported as 33.4%.

In the case of `O=C(/C=C/c1ccccc1)N/C(=C/c1ccccc1)C(=O)NCCCO`, the “hERG current change (%, negative = inhibition) at 10uM” value was -7.96%.

With `COc1cc(/C=C/C(=O)O)cc(S(=O)(=O)Nc2ccc3nc(C)sc3c2)c1OC`, the “hERG current change (%, negative = inhibition) at 10uM” value is 26.5%.

Take `CC1CCCN(CCOc2ccc3ccccc3c2Br)C1.O=C(O)C(=O)O` (stereo not drawn): the “hERG current change (%, negative = inhibition) at 10uM” value is listed as -69%.

Take `COc1ccc(CN2CCC(C(=O)Nc3ccc(Oc4cccnc4)cc3)CC2)c(C)c1C`: the “hERG current change (%, negative = inhibition) at 10uM” value was -36.8%.

With `CCOCCCNC(=O)C(NC(=O)c1ccccn1)c1ccc(C)cc1` (stereo not drawn), the “hERG current change (%, negative = inhibition) at 10uM” value is -0.00042%.

Regarding `COc1ccccc1CC(=O)N1CCCc2ccccc21`, the “hERG current change (%, negative = inhibition) at 10uM” value is 0.493%.

Turning to `COc1cccc(NC(=O)CSc2nc3ccccc3n2C)c1`, the “hERG current change (%, negative = inhibition) at 10uM” value is recorded as -16.5%.

For the molecule `O=C(NC1CC1)c1cccc(Br)c1`, the “hERG current change (%, negative = inhibition) at 10uM” value is given as 0.381%.

`O=C(c1cc(-c2ccc(Br)cc2)n[nH]1)N1CCN(C(=O)c2ccccc2Br)CC1`: the “hERG current change (%, negative = inhibition) at 10uM” value is given as -32.4%.

Consider `COc1cc(-c2nc(S(=O)(=O)c3ccc(Cl)cc3)c(N3CCOCC3)o2)cc(OC)c1OC`, for which the “hERG current change (%, negative = inhibition) at 10uM” value came to -3.17%.

With `Cc1cccc(C)c1NC(=S)N(CCN(C)C)C(C)c1cccnc1` (stereo not drawn), the “hERG current change (%, negative = inhibition) at 10uM” value is given as -9.34%.

For the molecule `O=C(N/N=C/c1c(O)n(C2CC2)c(=S)[nH]c1=O)c1ccccc1O`, the “hERG current change (%, negative = inhibition) at 10uM” value stood at 2.57%.
